Rows were chosen to be rich in hits. Some 1.8% of all compounds tested hit in one or more screens of this group.
CIT2 TOR yeast – modulators of CIT2-GFP expression in yeast, primary screen, S. cerevisiae, GFP fusion, multiplex flow cytometry, MLPCN library; S. cerevisiae CIT2-GFP strain, 3 h; 100 means same as DMSO wells; GFP response vs DMSO, % at 10 µM; 0.065% of 320,000 active; AID 2029, 2009;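 active = GFP response relative to DMSO above a set limit, near the screen mean plus 3 SD, cut at about 150% in these data; inconclusive = Fewer than 70 cells measured for a yeast strain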;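 note: ratio of well median GFP fluorescence to mean of DMSO wells on the plate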
AGP1-GFP MLPCN – modulators of AGP1-GFP expression in yeast TOR pathway, primary screen, cell-based, multiplex flow cytometry, S. cerevisiae, MLPCN library. AID 2066, 2009. GFP response vs DMSO, % at 10 µM. 3 h; GFP as percent of DMSO wells. 0.02% of 320,000 active;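 active = GFP response relative to DMSO above a set limit, near screen average plus 3 SD, cut at about 150% in these data; inconclusive = fewer than 70 cells counted for the yeast strain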;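 note: median GFP channel fluorescence of the gated AGP1 strain per well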
Myeloid diff MLP – induction of myeloid progenitor differentiation, primary screen, cell-based, flow cytometry, MLPCN library; ER-HoxA9 myeloid progenitors, lysozyme-GFP differentiation; calls only at 10 µM; 1% of 360,000 active; AID 624256, 2012;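 active = normalized GFP-positive differentiation at or above the plate's own cutoff, the solvent-only control mean plus 3 SD; inconclusive = no clear call, values can overlap the other calls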;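 note: cells exposed to compound for four days before flow analysis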
MEP2-GFP yeast – modulators of MEP2-GFP levels in yeast, primary screen, S. cerevisiae, multiplex flow cytometry, MLPCN library; 0.51% of 330,000 active; GFP response vs DMSO, % at 10 µM; AID 2016, 2009; S. cerevisiae MEP2-GFP strain, 3 h; 100% = DMSO control level;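 active = GFP response versus DMSO above a set limit, roughly screen mean plus 3 SD, cut at about 180% in these data; inconclusive = fewer than 70 cells counted for a yeast strain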;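 note: median GFP fluorescence of the barcode-gated MEP2-GFP cells per well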
RPL19A-GFP yeast – RPL19A-GFP expression modulators in yeast, primary screen, cell-based, S. cerevisiae, multiplex flow cytometry, MLPCN | S. cerevisiae RPL19A-GFP strain, 3 h; stronger effect = lower value | percent response vs DMSO, % at 10 µM | 0.3% of 330,000 active;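 active = percent response vs DMSO below 50%; inconclusive = fewer than 70 events counted for the yeast strain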;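 note: median channel GFP fluorescence of the barcoded RPL19A-GFP strain; ratio of sample median GFP to plate DMSO average so 100% = DMSO; lower means less RPL19A-GFP as with rapamycin TOR inhibition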
LAP4 TOR yeast – modulators of LAP4-GFP expression in yeast, primary screen, S. cerevisiae, multiplex flow cytometry, MLPCN library. 3 h; median GFP as percent of DMSO wells. GFP response vs DMSO, % at 10 µM. 0.34% of 320,000 active. AID 2023, 2009;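 active = GFP response vs DMSO above a set limit, about the screen mean plus 3 SD, cut at about 150% in these data; inconclusive = under 70 cell events counted for the yeast strain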
* hit, by the source's call; i = inactive; ? = inconclusive; . = no result shown; + = active, no number; [ ] = dose if it differs, or a comment.

SMILES	CIT2 TOR yeast	AGP1-GFP MLPCN	Myeloid diff MLP	MEP2-GFP yeast	RPL19A-GFP yeast	LAP4 TOR yeast
COc1ccccc1Nc1ncc(-c2cccs2)s1	92.4	85.3	i	94.6	90.1	90.3
CCCCOc1ccc(C(=O)Nn2c(-c3cccs3)nc3ccccc3c2=O)cc1	94.0	94.3	i	102.0	97.9	85.9
CC12Cc3ccc4ccccc4c3C=C1C[N+](C)(C)C2 (stereo unspecified)	103.0	104.7	i	107.1	102.8	102.3
O=C(CN1C(=O)C2CC=CCC2C1=O)Nc1nnc(SCc2ccc(Cl)cc2)s1 (stereo unspecified)	?	.	i	?	14.8*[may fluoresce violet]	102.9
O=C(Nc1nnc(-c2ccccc2Cl)o1)c1nc2ccccc2s1	100.9	96.8	i	107.3	102.5	145.5
O=C(CCNS(=O)(=O)c1ccc(Cl)cc1)NCc1cccnc1	?	?	i	252.3*[may fluoresce violet]	29.1*[may fluoresce violet]	117.8
CCO/N=C/C1=C(O)C(C(=O)OC)C(C)(C)CC1=O (stereo unspecified)	96.8	87.0	i	101.0	97.2	87.4
CN1C(=O)N(S(=O)(=O)c2ccc(F)c(F)c2F)C(=O)C1(C)C	105.1	101.9	+	102.3	97.8	103.2
CC(=O)N1CCN(Cc2nc3cc(NC(=O)COc4cccc(C)c4)ccc3n2C)CC1	102.2	94.3	i	102.9	96.9	90.5
Cc1cc(=O)[nH]c(-n2nc(C)cc2C)n1	91.8	90.9	i	93.5	99.8	173.0*
O=C1/C(=C/c2ccc(N3CCCC3)cc2)NC(=S)N1C1CC1	?	?	i	329.0*[may fluoresce violet]	42.1*[may fluoresce violet]	82.8
COc1cccc(/C=N/n2nnnc2N)c1O	98.0	101.7	i	99.8	97.7	104.3
Cc1nnc(-c2cccc(Br)c2)c2cn(-c3cccc(Br)c3)nc12	109.5	111.4	i	107.2	102.1	105.4
O=C1CSC(c2cn(-c3ccccc3)nc2-c2ccc3c(c2)OCCO3)N1CCN1CCOCC1 (stereo unspecified)	?	27.9	?	351.3*[may fluoresce violet]	37.4*[may fluoresce violet]	95.1
COc1ccc(CNC(=O)C2CCN(S(=O)(=O)N3CCCCC3)CC2)cc1	101.8	98.5	?	101.1	101.1	89.7
CC(=O)Nc1ccc(NS(=O)(=O)c2ccc3ccccc3c2)cc1	88.2	99.3	+	102.5	96.8	97.0
COc1ccc(Oc2cn[nH]c2-c2ccc(O)cc2O)cc1	103.3	99.2	i	99.0	95.8	97.9
CCOC(=O)c1c(C)[nH]c(C)c1C(=O)COC(=O)/C=C/c1cccc(C(F)(F)F)c1	92.8	86.3	i	99.0	96.8	94.6
CCCCCCN1C2=NCCCN2c2ccccc21	100.3	110.3	i	96.2	102.6	108.5
CCCCn1c(-c2csc3c2CCCC3)n[nH]c1=S	76.8	92.2	.	111.6	95.9	153.8*
O=S(=O)(Cc1nnnn1-c1ccccc1)c1ccc(Cl)cc1	.	102.8	i	112.9	106.1	101.7
COc1ccc(Cl)cc1NS(=O)(=O)c1ccc2c(c1)NC(=O)CCS2	95.7	98.2	i	93.5	99.2	93.0
CCOC(=O)c1ccc([N+](=O)[O-])c(CS(=O)(=O)c2ccc(Cl)cc2)c1	99.2	99.4	i	92.0	100.1	91.2
COc1ccc(CCC(=O)N2CCCc3ccccc32)cc1	?	?	i	648.8*[may fluoresce violet]	50.1	72.7
CCn1cc(C(=O)NCC(=O)OC)c2cc(OC)c(OC)cc2c1=O	104.9	101.2	i	91.9	96.8	94.2
SMILES	CIT2 TOR yeast	AGP1-GFP MLPCN	Myeloid diff MLP	MEP2-GFP yeast	RPL19A-GFP yeast	LAP4 TOR yeast
COc1cccc(C(=O)C2CN(c3ccccc3)CC2c2ccc(Cl)cc2)c1 (stereo unspecified)	103.2	94.7	i	98.2	97.5	103.8
CCCC1(C(=O)OC)NC(c2ccco2)C2C(=O)N(c3ccc(C)cc3)C(=O)C21 (stereo unspecified)	.	?	i	333.4*[may fluoresce violet]	36.9*[may fluoresce violet]	90.7
N#Cc1cc2c(=O)n3ccccc3nc2n(CCCN2CCOCC2)c1=O	?	73.5	i	241.2*[may fluoresce violet]	47.3*[may fluoresce violet]	95.7
COc1ccc(/C=C/C=C2\NC(=S)NC2=O)cc1	102.3	98.2	+	98.3	92.7	98.3
CCCNc1nc2nc3ccccn3c(=O)c2cc1C(=O)NCCN1CCOCC1	?	?	i	220.3*[may fluoresce red and violet]	?	97.3
O=C(NCC1CCCO1)c1sc(=S)n2c1[nH]c(=O)c1ccc(C(=O)N3CCCCC3)cc12 (stereo unspecified)	?	?	i	205.9*[may fluoresce violet]	42.0*[may fluoresce violet]	95.7
CC(C)CCC(O)(CCC(C)C)C(=O)NNc1ccccc1	110.7	96.6	+	114.5	102.1	95.5
Cc1ccc(O)c(C(=O)c2cnc3c(c2)COc2ccccc2-3)c1	85.2	.	+	98.1	92.1	96.6
CCOC(=O)C1CCN(C(=O)Cn2nc(C)n3c(cc4cc(F)ccc43)c2=O)CC1	96.9	101.0	i	99.4	95.4	92.6
CN(C)C(=O)Nc1ccc(Cl)c(Cl)c1	.	.	i	.	.	.
CCC(=O)OCCNc1cc(Sc2nc3ccccc3s2)c2nonc2c1[N+](=O)[O-]	50.0	91.9	?	93.6	77.4	258.9*
C=CCOc1ccc(/C=C/C(=O)OCC(=O)NCc2cccc(OC)c2)cc1	106.4	120.2	i	108.2	106.1	110.9
CCCCOc1ccc(C(=O)N2CCN(c3ccc(N4CCOCC4)nn3)CC2)cc1	69.9	68.0	i	79.0	77.5	157.5*
O=C(Nc1nc(-c2ccc(Cl)s2)cs1)c1cccs1	85.6	94.3	i	97.1	95.2	153.3*
Cc1cc(C)cc(NC(=O)N2CCC(NC(=O)c3ccco3)CC2)c1	97.0	105.3	?	99.6	105.2	92.8
Cc1ccc(C(=O)Nc2nc(-c3ccccn3)cs2)s1	108.5	112.2	i	110.1	109.9	108.2
Oc1cc2c(cc1C(c1ccc(Cl)c(Cl)c1)N1CCCC1)OCO2 (stereo unspecified)	.	.	i	.	.	.
CC(=O)Nc1ccc(Oc2cc(C#N)c(C#N)cc2N2CCOCC2)cc1	93.4	106.6	i	88.8	97.8	105.1
O=C(N/N=C/c1sc(=O)n(Cc2ccc(Br)cc2)c1Cl)c1ccco1	?	?	?	238.0*[may fluoresce violet]	52.2	56.3

High-throughput results from PubChem.
